Drawing on PubChem BioAssay (NCI), this text covers growth for 39 compounds.

Compounds without any hit were thinned out: in the full panel of roughly 83,000, 20% have a hit.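 Growth was measured after 48 h exposure to one concentration of compound in 96-well plates. Values under 10 count as active.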 A number with no mark means an inactive call. The source made the active and inactive calls.

This assay relates to HL-60(TB) leukemia. Briefly: NCI-60 one-dose screen, 48 h (100 = growth as untreated, 0 = no growth, -100 = all killed). The note with it: 10 µM unless noted.
For `CCOC(=O)c1cnn(CC(C)O)c1NC(=O)NCc1cccc(F)c1` (centres undefined), the growth was 90.5%.

`Cn1nc(CC#N)c2c(=N)n(N)cnc21`: the growth is 84.4%.

In the case of `N#C/C(C(=O)c1ccccc1)=C1/C(=O)Nc2ccccc21`, the growth was 106%.

Take `Cc1ccc(S(=O)(=O)NC(=O)n2cc(-c3ccncc3)c(-c3ccc(Cl)c(O)c3)n2)cc1`: the growth is 85.1%.

As to `N/C(=N\C(N)=N\c1nc2ccccc2s1)c1ccncc1`, the growth was 35.2%.

Take `C/C(=C\CCc1ccsc1)CC/C=C(\C)CCCN1CCN(CCO)CC1`: the growth is -38.3% (active).

Consider `N#Cc1c(-c2ccccc2)nc(SCC(=O)Nc2nc(-c3ccc(Cl)cc3)cs2)[nH]c1=O`, for which the growth was 96.1%.

`O=C(Nc1ccccc1)P(=O)(O)c1ccccc1`: the growth was 92.2%.

In the case of `CN(C)c1ccc(C2C(C#N)=C(/N=C/c3ccccc3)Oc3c2ccc2ccccc32)cc1` (centres undefined), the growth was 29.5%.

On to `CCCCCCCN(CCCCCCC)C(=N)c1ccc(OC)c2ccccc12`, for which the growth was -66.4% (active).

`CC(C)(C)OC(=O)N1CCc2c(sc3ncnc(N/N=C/c4ccc(Br)cc4)c23)C1`: the growth is 83.1%.

As for `O=C(Nc1cccc(C(=O)N2CCc3ccc(Cl)cc32)c1)c1ccco1`, the growth was 1.39% (active).

`CCOC(=O)c1[nH]c2c(c1C)-c1[nH]c(=O)c(S(=O)(=O)c3ccccc3)cc1SC2`: the growth is 54.7% [100 µM].

Consider `C=CCSC(CC)(CC)C(=O)NC`, for which the growth was 89.3%.

Regarding `COc1ccc(OC)c(NC(=O)c2sc3nc4c(cc3c2N)C(=O)CCC4)c1`, the growth is 88.4%.

Take `COC1OCC(OS(=O)(=O)c2ccc(C)cc2)C(OC(=O)c2ccccc2)C1OC(=O)c1ccccc1` (centres undefined): the growth is 25.4%.

`CN(CCC#N)c1ccc(/C=C(\C#N)c2cccc(C(F)(F)F)c2)cc1`: the growth was 69.5%.

Regarding `O=C(/C=C1\C(=O)N(Cc2ccccc2)c2ccccc21)c1ccc(OCCN2CCCCC2)cc1`, the growth was 7.79% (active).

Take `CCN1CCN(C(=O)[C@@]2(C)CC[C@]3(C)CC[C@]4(C)C(=CC(=O)[C@@H]5[C@@]6(C)CC[C@H](OCCC#N)C(C)(C)[C@@H]6CC[C@]54C)[C@@H]3C2)CC1`: the growth was 90.3%.

On to `N#CCC1CCCC1`, for which the growth is 102%.

For `CNC(=O)c1cccc(Cn2nc(C)c(NC(=O)c3ccc(COc4ccc(C(F)(F)F)cc4C)cc3)c2C)n1`, the growth was 36.7%.

On to `CN1CCN(Cc2ccc(NC(=O)c3cncc(C#Cc4cnc5ccc(Cl)nn45)c3)cc2C(F)(F)F)CC1`, for which the growth was -17.6% (active).

As to `N#CC1=C(N)Oc2ccc3ccccc3c2C1c1ccc([N+](=O)[O-])cc1` (centres undefined), the growth is 39.8%.

For the compound `CN1C(=O)N(C)C2C1NN=c1s/c(=C\c3ccccc3)c(=O)n12` (centres undefined), the growth is 16.9%.

With `Nn1c(SCC(=O)Nc2cc(Cl)c(Cl)cc2Cl)nnc1-c1cc(F)c(Cl)cc1Cl`, the growth was 92%.

Regarding `CCOC(=O)C(c1ccccc1)N1C(=O)c2ccccc2C1=O` (centres undefined), the growth was 115%.

Regarding `O=[N+]([O-])/C(=C/c1ccccc1)c1ccccc1`, the growth was 85.6%.

For the compound `CC(C)NS(=O)(=O)c1cccc(-c2ccc3c4c(n(CCCN(C)C)c(=O)c3c2)-c2ccccc2C4=O)c1`, the growth was 65.3%.

As to `O=C(CCN1C(=O)c2ccccc2C1=O)Nc1ccc(Cl)cc1`, the growth is 105%.

For the compound `COc1cc2oc(-c3cccc(C(=O)Nc4ccc(C#N)cc4)c3)cc(=O)c2c(O)c1OC`, the growth is 136%.

In the case of `Cc1cc2c(C(C)C)c(O)c(O)c(C=NCc3ccoc3)c2c(O)c1-c1c(C)cc2c(C(C)C)c(O)c(O)c(C=NCc3ccco3)c2c1O`, the growth was 9.25% (active).

Turning to `O=C1Nc2ccc(Br)cc2C12CC(c1ccccc1)=NN2` (centres undefined), the growth is -4.96% (active).

For the compound `CCCCCCCCc1ccc(CCC(N)(CO)CO)cc1`, the growth is -14.1% (active).

For `COc1cc2c(cc1OC)C(=O)/C(=C/c1cc(C)c(O)c(C)c1)S2`, the growth is -3.56% (active).

Take `CC(C)(C)OC(=O)N1CCC(O)[C@@H](O[Si](c2ccccc2)(c2ccccc2)C(C)(C)C)[C@H]1/C=C/c1ccccc1` (some centres undefined): the growth was 55.9%.

For `COc1cccc(-c2cn3nc(-c4cn(C)c5ccccc45)sc3n2)c1`, the growth was 104%.

`C=C(C)[C@@H]1CC[C@]2(C(=O)OCCOCCOCC[P+](c3ccccc3)(c3ccccc3)c3ccccc3)CC[C@]3(C)[C@H](CC[C@@H]4[C@@]5(C)CC[C@H](OC(C)=O)C(C)(C)[C@@H]5CC[C@]43C)[C@@H]12`: the growth is -62.3% (active).

Turning to `Cc1ccccc1NC(=O)c1sc2nc3c(cc2c1N)CCCC3`, the growth was 11.8%.

As for `COc1ccc2c(c1)CCCN2c1c2ccccc2nc2ccccc12`, the growth was 5.6% (active).
